High-throughput results (PubChem BioAssay)
Rows were chosen to be rich in hits. Some 3.5% of all compounds tested hit in one or more screens of this group.
FBA Mtb inh – Mtb fructose-bisphosphate aldolase inhibition. purified M. tuberculosis FBA, fluorescence read-out. inhibition, % at 1 µM. P9WQA3. 2.3% of 360,000 active
Target sequence (P9WQA3 whole entry, looked up): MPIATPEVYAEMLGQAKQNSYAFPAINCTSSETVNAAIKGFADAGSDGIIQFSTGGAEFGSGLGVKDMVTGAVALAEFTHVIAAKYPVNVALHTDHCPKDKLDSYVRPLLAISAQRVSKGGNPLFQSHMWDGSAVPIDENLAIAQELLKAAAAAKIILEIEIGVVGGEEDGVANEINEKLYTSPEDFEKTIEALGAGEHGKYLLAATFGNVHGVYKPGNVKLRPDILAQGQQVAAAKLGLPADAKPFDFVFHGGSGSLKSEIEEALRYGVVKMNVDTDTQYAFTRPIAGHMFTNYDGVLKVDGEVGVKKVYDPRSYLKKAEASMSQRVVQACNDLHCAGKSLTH
Rv3671c protease – inhibitors of M. tuberculosis serine protease Rv3671c; P9WHR9; inhibition, % at 5.96 µM; 0.048% of 320,000 active; in the data active = inhibition above about 38%;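 note: extracellular domain of Rv3671c used as enzyme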
Mtb UGM inh – inhibitors of M. tuberculosis UDP-galactopyranose mutase | P9WIQ1 | purified UGM, fluorescence polarization probe displacement | inhibition, % at 10 µM | 0.06% of 320,000 active | AID 504406; in the data active = inhibition above about 10%, passing the limit was not always enough; inconclusive = no clear call, values can overlap the other calls
GDH-TPI counter-1 – inhibits GDH-TPI coupling enzymes, artifact for Mtb FBA screen; GDH-TPI coupled enzyme counterscreen, NADH absorbance; inhibition, % at 4.8 µM; 1.2% of 360,000 active; AID 588335; in the data active = inhibition above about 30%
Mtb bLac sens – beta-lactam sensitization of Mtb H37Rv. inhibition, % at 25 µM. M. tuberculosis H37Rv growth with meropenem, percent inhibition. 0.27% of 330,000 active; call rule not given here;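 note: growth measured after seven days incubation then overnight dye step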
Mtb FBA inh conf – confirmation of M. tuberculosis fructose-bisphosphate aldolase inhibitors; shares compounds with FBA Mtb inh; inhibition, % at 1 µM; 78% of 5,600 active; purified M. tuberculosis FBA, fluorescence read-out
GDH-TPI counter-2 – counter-screen for M. tuberculosis FBA inhibitors: GDH-TPI coupled enzyme inhibition; shares compounds with FBA Mtb inh; GDH-TPI coupled enzyme counterscreen, fluorescence; inhibition, % at 1 µM; 81% of 5,600 active; AID 652141; in the data active = inhibition above about 10%
GDH-TPI DR – inhibits GDH-TPI coupling enzymes in dose response; shares compounds with FBA Mtb inh; GDH-TPI coupled enzyme assay, fluorescence, artifact counterscreen; IC50, µM; 79% of 170 active; call rule not given here
Of the large screens only hits and unclear results are named; the others gave an inactive call (follow-up assays come after a bar, where shown). Cut-off read from the data, not from the text of the source, unless noted: active = inhibition above about 27%; inactive = the rest.

CCCC(=O)Nc1ccc2oc(-c3cccnc3)nc2c1	FBA Mtb inh 74.3 | Mtb FBA inh conf 169.0 | GDH-TPI counter-2 138.4
COC(=O)c1ccc(C(=O)OC)c(NC(=S)N2CCCCC2C)c1 (stereo not given)	FBA Mtb inh 100 | Mtb FBA inh conf 60 | GDH-TPI counter-2 59
O=S(=O)(c1ccccc1)c1nc(-c2ccco2)oc1NCCCN1CCOCC1	none
Cc1ccc(/C=C2\SC(=S)N(c3c(C)n(C)n(-c4ccccc4)c3=O)C2=O)cc1	none
Fc1ccc(/C=C\c2nccc3c2[nH]c2ccccc23)cc1	FBA Mtb inh 74 | Mtb FBA inh conf inactive | GDH-TPI counter-2 20
N#Cc1cc(-c2ccccc2)c[nH]c1=O	FBA Mtb inh 58 | Mtb FBA inh conf 94 | GDH-TPI counter-2 89
O=C(Cc1ccc(Cl)cc1)Nc1ccc(-c2nnc(-c3ccco3)o2)cc1	FBA Mtb inh 59 | Mtb FBA inh conf 38 | GDH-TPI counter-2 31
COCCCNC(=O)/C(C#N)=C/c1c(N2CCN(c3ccccc3)CC2)nc2ccccn2c1=O	FBA Mtb inh 91 | Mtb FBA inh conf 112 | GDH-TPI counter-2 121
CCSc1nnc(-c2ccc(S(=O)(=O)N3CCOCC3)cc2)n1C	FBA Mtb inh 30 | Mtb FBA inh conf active | GDH-TPI counter-2 active
O=C(NCc1cccs1)c1cc2ccccc2o1	none
CC(C)n1c(=O)c2ccccc2n1Cc1cn(C2CCCC2)nn1	FBA Mtb inh 101.0 (no result: Rv3671c protease, Mtb UGM inh, GDH-TPI counter-1, Mtb bLac sens) | Mtb FBA inh conf 89.6 | GDH-TPI counter-2 60.3
Cc1c(C)c2cc(Cl)c(OCC(=O)NCCCN3CCCC3=O)cc2oc1=O	FBA Mtb inh 45, GDH-TPI counter-1 34 (no result: Rv3671c protease, Mtb UGM inh, Mtb bLac sens) | Mtb FBA inh conf inactive | GDH-TPI counter-2 inactive | GDH-TPI DR 7.1
Cc1ccc(C)c(NC(=S)N2CCC(C(=O)c3ccc(F)cc3)CC2)c1	none (no result: Rv3671c protease, Mtb UGM inh, Mtb bLac sens)
Cc1nc2ccc(-c3nc4ccccc4[nH]3)cc2[nH]1	FBA Mtb inh 34 | Mtb FBA inh conf 78 | GDH-TPI counter-2 61
O=[N+]([O-])c1ccc(-c2ccc(C=Nc3cccc4ccccc34)o2)cc1	FBA Mtb inh 70.9, GDH-TPI counter-1 33.3 | Mtb FBA inh conf inactive | GDH-TPI counter-2 inactive | GDH-TPI DR inactive
N#Cc1cc2c(=O)n3ccccc3nc2n(CCCn2ccnc2)c1=N	none
Cc1cc(C)c2c(N)c(C(=O)Nc3nccs3)sc2n1	FBA Mtb inh 105.5 | Mtb FBA inh conf 150.8 | GDH-TPI counter-2 109.9
CCn1c2ccccc2c2cc(/C=N/n3cnnc3)ccc21	FBA Mtb inh 32, GDH-TPI counter-1 46 | Mtb FBA inh conf 59 | GDH-TPI counter-2 48
C=C(C)CNC(=S)N/N=C(\C)c1ccc(Cl)s1	none
O=C(CC1(O)C(=O)Nc2ccccc21)c1ccc(-n2cnnn2)cc1 (stereo not given)	none
COc1cc(C(F)(F)F)c(C(=O)NCc2cccc(Cl)c2)cn1	none
N#Cc1nc(-c2ccco2)oc1NCCCN1CCOCC1	FBA Mtb inh 56 | Mtb FBA inh conf active | GDH-TPI counter-2 active
Cc1ccc(/C=N/N=C/c2ccc(C)s2)s1	none
Cc1nn(CCc2nn[nH]n2)c2nc(C(F)(F)F)cc(C(F)(F)F)c12	FBA Mtb inh 39 | GDH-TPI counter-2 active
COc1ccc(CS(=O)(=O)c2ncn[nH]2)cc1	none
O=C(CCC(=O)N1CCOCC1)c1ccc(F)cc1	none
CCCCC(=O)Nc1ccc2c(c1)nc1n2CCOC1	none
O=C(c1ccccc1)N(c1ccccc1)c1ccccc1O	none (no result: Rv3671c protease, Mtb UGM inh, Mtb bLac sens)
Cn1c(CCCNC(=O)c2ccccc2)nc2ccccc21	none
O=C(O)c1cccc2sc3cc(Cl)ccc3c(=O)c12	FBA Mtb inh 63 | Mtb FBA inh conf 157 | GDH-TPI counter-2 126
CCN(Cc1cn2cccnc2n1)C1CCCCC1	FBA Mtb inh 109 | Mtb FBA inh conf inactive | GDH-TPI counter-2 inactive
O=C1CC2(CCN(C(=O)COc3ccccc3)CC2)Oc2ccccc21	none
NC(=O)C1CCN(C(=O)CCNS(=O)(=O)c2ccccc2F)CC1	FBA Mtb inh 37 | Mtb FBA inh conf inactive | GDH-TPI counter-2 inactive | GDH-TPI DR inactive
Cc1c(C)c2ccc(OC(C)C(=O)NCCCn3ccnc3)c(C)c2oc1=O (stereo not given)	FBA Mtb inh 55 | Mtb FBA inh conf 67 | GDH-TPI counter-2 51
Cc1c(OCC(=O)N2C[C@H]3C[C@@H](C2)c2cccc(=O)n2C3)ccc2c3c(c(=O)oc12)CCCC3	FBA Mtb inh 31 | Mtb FBA inh conf active | GDH-TPI counter-2 active
O=C1NN=C2CCCCCCC12 (stereo not given)	FBA Mtb inh 28.6 (no result: Rv3671c protease, Mtb UGM inh, Mtb bLac sens) | Mtb FBA inh conf 85.2 | GDH-TPI counter-2 70.4
CCNC(=O)/C(C#N)=C/c1c(N2CCN(c3ccccc3)CC2)nc2ccccn2c1=O	FBA Mtb inh 50 (no result: Rv3671c protease) | Mtb FBA inh conf inactive | GDH-TPI counter-2 17
O=C(CN1C(=O)NC2(CCCCCCC2)C1=O)N1CCN(C(=O)c2ccco2)CC1	FBA Mtb inh 41.6 | Mtb FBA inh conf active | GDH-TPI counter-2 160.8
Cc1ccc(C(=O)N/N=C/C2=Cc3ccccc3OC2C)cc1 (stereo not given)	none
O=C(CNC(=O)c1ccc2c(c1)OCCO2)N/N=C/c1ccc(O)cc1O	none
Cn1c(C(=O)N/N=C/c2ccccc2)cc2ccccc21	none
CCOC(=O)C1CCN(C(=O)COC(=O)C2CCN(S(=O)(=O)c3ccc(C)c(C)c3)CC2)CC1	none
O=C(O)c1cc2cc(OCc3ccccc3)ccc2[nH]1	FBA Mtb inh 38.6 | Mtb FBA inh conf 129.3 | GDH-TPI counter-2 97.4
Cc1cc(C)c2oc(-c3cccc(N)c3)nc2c1	FBA Mtb inh 51.8 | Mtb FBA inh conf inactive | GDH-TPI counter-2 inactive | GDH-TPI DR 0.879
O=C(NCC1CC1)c1ccc2c(c1)S(=O)(=O)c1cc(Cl)ccc1C2=O	none
O=C(Cc1ccc(S(=O)(=O)N2CCCCC2)s1)Nc1cccc2ccccc12	none
C=CCOc1cccc(C(=O)Nc2ncn[nH]2)c1	none
COc1ccc(-c2cc3nc4c(c(=O)n3[nH]2)CCC4)cc1	FBA Mtb inh 38 | Mtb FBA inh conf 151 | GDH-TPI counter-2 129
C=C(C)CN(CC)C(=O)CN1C(=O)NC2(CCc3ccccc32)C1=O (stereo not given)	none
N#Cc1nc(-c2ccco2)oc1N1CCN(Cc2ccccc2)CC1	none
CC(=O)N1CCc2c(sc(NC(=O)C3CCCN3S(=O)(=O)c3cccs3)c2C#N)C1 (stereo not given)	FBA Mtb inh 32.9 | Mtb FBA inh conf 48.4 | GDH-TPI counter-2 35.2
N#Cc1nc(-c2ccco2)oc1NCc1ccco1	FBA Mtb inh 40 | Mtb FBA inh conf 172 | GDH-TPI counter-2 176
CCn1c(SCc2c(Cl)cccc2Cl)nc2nc3c(cc2c1=O)CCCC3	none
CCCn1c(CCC(=O)O)ccc1-c1cccs1	FBA Mtb inh 35.1 | Mtb FBA inh conf 98.0 | GDH-TPI counter-2 83.6
COc1ccc(-c2cc(C(F)F)n3ncc(C(=O)NCCCN4CCCC4=O)c3n2)cc1	FBA Mtb inh 31 (no result: Mtb UGM inh) | Mtb FBA inh conf active | GDH-TPI counter-2 169
CN1C=CC=C/C1=C1\SC(=S)N(N)C1=O	none
O=S(=O)(Nc1ccc2cn[nH]c2c1)c1ccc(Cl)s1	none
